Screens as filed in PubChem BioAssay.
Hits are enriched below; roughly 2.8% of the tested compounds scored in any of these assays.
WRN helicase inh – WRN helicase (human) inhibition. Potency, µM (doses to about 114 µM), for inactives: at the highest dose activity change, negative = inhibition, most hits filed as inhibitors. WRN helicase unwinding, fluorescent forked duplex, kinetic. Q14191. hit rate 0.46% among 360,000; note: potency is the fitted concentration of half-maximal effect; % is set by controls: 0 for no effect and ±100 for the full control effect; nearly all actives have a fitted effect of over 55% in size
Target sequence (Q14191 whole entry, looked up): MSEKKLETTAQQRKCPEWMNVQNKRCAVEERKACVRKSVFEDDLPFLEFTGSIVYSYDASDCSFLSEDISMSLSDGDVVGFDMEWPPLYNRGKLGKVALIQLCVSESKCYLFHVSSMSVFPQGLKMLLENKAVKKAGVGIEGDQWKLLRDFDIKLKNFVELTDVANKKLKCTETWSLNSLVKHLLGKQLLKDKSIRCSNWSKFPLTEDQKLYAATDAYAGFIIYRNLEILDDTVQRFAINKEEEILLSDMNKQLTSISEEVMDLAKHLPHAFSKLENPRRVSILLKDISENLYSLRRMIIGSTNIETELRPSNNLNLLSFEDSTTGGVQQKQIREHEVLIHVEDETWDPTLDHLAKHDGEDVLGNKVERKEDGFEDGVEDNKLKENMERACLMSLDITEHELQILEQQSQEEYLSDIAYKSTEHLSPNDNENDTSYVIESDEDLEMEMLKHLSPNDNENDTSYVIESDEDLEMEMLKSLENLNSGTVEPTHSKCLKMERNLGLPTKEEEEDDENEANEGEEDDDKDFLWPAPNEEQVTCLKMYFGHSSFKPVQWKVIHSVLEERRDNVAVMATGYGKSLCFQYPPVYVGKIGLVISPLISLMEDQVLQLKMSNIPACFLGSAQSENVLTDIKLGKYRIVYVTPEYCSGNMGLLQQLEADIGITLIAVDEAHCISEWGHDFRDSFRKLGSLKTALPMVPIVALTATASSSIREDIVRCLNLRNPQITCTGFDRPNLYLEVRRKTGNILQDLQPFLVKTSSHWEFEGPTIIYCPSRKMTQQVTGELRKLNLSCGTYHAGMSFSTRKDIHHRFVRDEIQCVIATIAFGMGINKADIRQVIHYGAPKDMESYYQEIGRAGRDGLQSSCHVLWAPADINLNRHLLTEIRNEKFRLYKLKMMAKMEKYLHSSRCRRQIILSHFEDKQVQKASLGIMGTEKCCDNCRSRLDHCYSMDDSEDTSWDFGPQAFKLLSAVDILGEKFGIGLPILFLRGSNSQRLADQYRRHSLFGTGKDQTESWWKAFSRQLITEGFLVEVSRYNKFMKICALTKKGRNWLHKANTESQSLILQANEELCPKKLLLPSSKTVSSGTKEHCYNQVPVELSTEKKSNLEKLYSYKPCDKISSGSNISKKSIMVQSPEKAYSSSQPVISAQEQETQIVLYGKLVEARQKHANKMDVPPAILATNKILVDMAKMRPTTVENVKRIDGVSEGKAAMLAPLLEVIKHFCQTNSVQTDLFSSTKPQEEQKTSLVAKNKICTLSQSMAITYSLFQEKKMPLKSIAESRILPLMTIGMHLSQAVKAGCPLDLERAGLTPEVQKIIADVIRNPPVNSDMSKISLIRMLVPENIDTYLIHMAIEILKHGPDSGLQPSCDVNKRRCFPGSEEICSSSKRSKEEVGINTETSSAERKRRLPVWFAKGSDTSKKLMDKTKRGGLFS
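WRN at 20 nM final was preincubated with compound for 15 min at room temperature; reaction started with 100 nM forked duplex oligonucleotide carrying fluorophore and quencher plus 2 mM ATP (final). Unwinding followed kinetically by red fluorescence (ex 525/em 598 nm).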
POLK inh – blocks human DNA polymerase kappa activity | hit rate 0.53% among 400,000 | purified Pol kappa, fluorescent DNA synthesis assay, 10 min | AID 588579 | Potency, µM (highest dose often 107 µM), for the others: at the top dose activity, negative = inhibition, most hits filed as inhibitors | Q9UBT6; note: potency is the fitted concentration of half-maximal effect; % is set by controls: 0 for no effect and ±100 for the full control effect
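Pol kappa 10 nM + cpd, 15 min RT; start w/ substrate 50 nM final; fluorescence kinetic read, 0 and 10 min. Neg ctrl: buffer, no enzyme.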
POLI inh – inhibitors of human DNA polymerase iota; Q9UNA4; Pol iota fluorescent replication assay, 10 min; Potency, µM (top dose mostly 115 µM), inactives show at the highest dose activity, negative = inhibition, actives largely listed as inhibitors; hit rate 1% among 390,000; AID 588590; note: potency is the fitted concentration of half-maximal effect
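Pol iota at 10 nM preincubated 15 min with compounds at room temperature; reaction started with fluorescent substrate, 50 nM final. Fluorescence read kinetically at 0 and 10 min; buffer-only wells as negative control.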
POLH inh – blocks human DNA polymerase eta activity; hit rate 1.2% among 390,000; AID 588591; recombinant Pol eta, fluorescent DNA replication assay; Potency, µM (top dose mostly 114 µM), inactives show at the top dose activity change, negative = inhibition, actives largely listed as inhibitors; note: potency is the fitted concentration of half-maximal effect; % is set by controls: 0 for no effect and ±100 for the full control effect
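Pol eta (10 nM) was preincubated with compounds for 15 min at room temperature, after which fluorescent replication substrate (50 nM final) was added to start the reaction. Fluorescence was read kinetically at 0 and 10 min.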
PI5P4K alpha inh – blocks human PI5P4K alpha kinase activity; AID 652105; PI5P4Kalpha enzyme, ADP-Glo luminescence, 60 min; active compounds read low; hit rate 1.2% among 330,000; max response, %; active = max response of -50% or lower; inconclusive = between -30% and -50%; inactive = -30% or higher; note: value at the top dose of about 77 µM; % is set by controls: 0 for no effect and ±100 for the full control effect
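ADP-Glo luminescence end-point after a 60 min room-temperature kinase reaction. PI5P4Kalpha and substrate in HEPES pH 7.4 buffer with EGTA, 0.1% CHAPS and 5% DMSO; ATP at 5 microM final.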
POLB inh – inhibitors of human DNA polymerase beta; Potency, µM (titrated, usually from 114 µM), for inactives: at the highest dose activity change, negative = inhibition, most hits filed as inhibitors; Pol beta primer extension/strand displacement, fluorescence kinetic; P06746; hit rate 1.3% among 340,000; AID 485314; note: potency is the fitted concentration of half-maximal effect; % is set by controls: 0 for no effect and ±100 for the full control effect
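Homogeneous kinetic assay of primer extension and strand displacement by 10 nM Pol beta, preincubated 15 min at room temperature with compound before 50 nM substrate (final) was added. Read at 0 and 10 min; four-parameter Hill fit.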
Starred values were filed as active, the others as inactive; ? = inconclusive; · = not tested or not shown; ! = not active in a repeat; [ ] = another dose, or the depositor's remark. Unless noted, calls come from the whole dose curve; as a rule, active = well fitted curve in the direction sought with a large enough effect; inconclusive = small, poorly fitted or top-dose-only effect, or another doubt; inactive = no such curve, though single readings can be large; an effect the other way counts as inactive or inconclusive.

SMILES | WRN helicase inh | POLK inh | POLI inh | POLH inh | PI5P4K alpha inh | POLB inh
N#CC1=C(N)NC(SCc2ccccc2)=C(C#N)C12CCCC2 | -22.5% | -2.7% | -13.5% | -17.9% | -63.0* | 2.0%
COC1CCN(Cc2c(C(=O)N3CCc4ccccc4C3)nc3ccc(Cl)cn23)CC1 | -10.4% | -10.0% | 22.6% | -15.3% | -1.4 | 35.7%
N#Cc1c(N)sc(=S)c2c1CCCCC2 | 20µM* | 28.2µM* | ? | 12.6µM* | -91.2* | 12.6µM*
Clc1ccc(-c2ccc(-c3nn4c(-c5ccco5)nnc4s3)o2)cc1 | ? | -21.7% | ? | 79.4µM* | · | ·
CC(=O)Nc1ccc(S(=O)(=O)N/N=C/c2ccc(C)o2)cc1 | -2.8% | -14.4% | 25.1µM* | ? | -22.9 | ?
O=C(CCCCn1cnc2c(=S)nc[nH]c21)Nc1ccc(C(=O)O)c(O)c1 | ? | -23.0% | ? | ? | -67.6* | ·
COc1ccc(NS(=O)(=O)c2ccc(NC(=S)NC(=O)/C=C/c3ccccc3)cc2)nn1 | ? | -16.3% | ? | 79.4µM* | -20.3 | 11.5%
CN(C)C(=O)C1Cc2ccccc2CN1S(=O)(=O)c1ccc(F)cc1 (stereo not given) | -0.3% | 1.9% | -5.7% | -0.5% | 2.7 | -1.2%
O=C(O)c1ccc(/C=N\Nc2ccc(S(=O)(=O)N3CCOCC3)cc2[N+](=O)[O-])cc1 | -2.9% | 9.9% | -10.3% | ? | -1.1 | ?
NC(CSC(c1ccccc1)(c1ccccc1)c1ccccc1)C(=O)O (stereo not given) | -15.1% | -18.8% | ? | ? | -22.4 | ·
CCOc1ccc2cc(C3CC(c4ccco4)=NN3S(C)(=O)=O)c(=O)[nH]c2c1 (stereo not given) | -3.6%[11.6 µM] | -26.6% | 35.5µM* | ? | ? | 15.8%
COc1ccc2[nH]c3c(NCc4ccco4)ncnc3c2c1 | -34.4% | -22.4% | 79.4µM*! | ? | · | ?
O=S(=O)(Nc1ccccc1)c1cccc2nsnc12 | 1.5%[11.6 µM] | ? | 56.2µM* | ? | ? | 5.2%
O=c1c(C/C=C/c2ccccc2)c(O)nc2n1CCCS2 | -14.4% | -19.1% | ? | 2.8% | -23.8 | 25.7%
COc1cc(OC)c(/C=C/c2ccc3ccccc3[n+]2C)c(OC)c1 | · | -33.3% | ? | · | · | ·
CCc1nnc(NS(=O)(=O)c2ccc(NC(=S)NC(=O)/C=C/c3ccc(OC)cc3)cc2)s1 | ? | ? | 44.7µM* | -11.0% | -9.9 | -8.3%
COc1ccc(-c2cc(C(F)F)n3ncc(C(=O)Nc4cc(OC)ccc4OC)c3n2)cc1 | · | -2.6% | 17.6% | -18.7% | · | 0.5%
CC(C)c1ccc(CN(Cc2ccco2)c2cnc(S(C)(=O)=O)nc2C(=O)Nc2ccc(F)cc2)cc1 | · | -5.4% | 17.8% | -17.9% | · | 15.3%
C=CCOc1ccc(/C=C2\SC(=S)N(NS(=O)(=O)c3ccccc3)C2=O)cc1 | -4.5%[11.6 µM] | -17.9% | ? | 25.1µM* | -56.3* | ?
COc1ccc(/C=N/NC(=O)c2nnn(-c3nonc3N)c2-c2cccc(OC)c2)cc1 | -4.6% | -1.1% | 5.1% | -25.3% | 3.3 | 11.0%
O=C1NC(=S)N/C1=C/c1cc([N+](=O)[O-])ccc1O | ? | -3.3% | ? | -15.0% | -60.9* | 1.0%
CCOC(=O)C1(C)CCCN1C(=O)c1ccc(OC)c(F)c1 (stereo not given) | 3.0% | · | · | · | -2.0 | ·
CC1CCCCC1NS(=O)(=O)c1ccc(S(=O)(=O)NCc2ccncc2)cc1 (stereo not given) | -22.4% | -0.2% | ? | -9.3% | · | 70.8µM*
COC(=O)/C=c1/s/c(=C(\C#N)C(=O)NCc2ccco2)n(-c2ccccc2)c1=O | -7.7%[11.6 µM] | -10.3% | 89.1µM* | ? | -25.4 | 18.3%
COCCCn1c(SCC(=O)OC2CCCCC2)nnc1-c1cccs1 | -8.6% | -20.1% | 100µM* | -12.4% | · | 2.7%
O=C(Cc1ccc(S(=O)(=O)N2CCOCC2)s1)Nc1ccc(N2CCOCC2)cc1 | -11.5% | 1.3% | 59.5% | -22.8% | -24.1 | 31.6µM*
COCCCn1c(SCC(=O)OC2CCCCC2)nnc1-c1ccco1 | 4.9% | -7.2% | 5.3% | -2.1% | · | 35.8%
Cc1cc(C)cc(-n2ccn(Cc3ccccc3C)c(=O)c2=O)c1 | · | -3.5% | 22.3% | -15.7% | · | 16.5%
CNc1ccc(/C=C/c2ccccc2)cc1 | · | -20.3% | -6.3% | · | · | ·
CCc1ccc(S(=O)(=O)Nc2cccc(-c3ccc(N4CCC(C)CC4)nn3)c2)s1 | · | -14.4%[60.1 µM] | 26.8% | -17.6% | · | -3.1%
